# Sampled rows, rich in hits. Any-hit rate of the full collection: about 4%.
# Rv3671c protease: Rv3671c serine protease inhibitors, primary screen, biochemical, fluorescence polarization, M. tuberculosis H37Rv; inhibition, % at 5.96 µM; 320,000 tested, 0.048% active; AID 2606, 2010; in the data active means inhibition above about 38%;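 further: extracellular domain of Rv3671c used as enzyme; 0% = enzyme with DMSO and 100% = no enzyme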
# RecA intein inh: Mtb RecA intein splicing inhibitors, primary screen, biochemical, fluorescence, HTS; Protein RecA (Mycobacterium tuberculosis (strain ATCC 25618 / H37Rv)), P9WHJ3; cell-free RecA intein splicing; inhibition, % (test concentration not listed); 290,000 tested, 0.75% active; AID 2221, 2009; in the data active means inhibition above about 30%; inconclusive means no clear call, values can overlap the other calls;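 further: 0% = vehicle wells and 100% = reference inhibitor control wells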
# GDH-TPI counter-1: GDH-TPI coupling enzyme inhibitors, primary screen, artefact control for M. tuberculosis FBA inhibitor project, biochemical, absorbance, full deck; GDH-TPI coupled enzyme counterscreen, NADH absorbance; inhibition, % at 4.8 µM; 360,000 tested, 1.2% active; AID 588335, 2011; in the data active means inhibition above about 30%;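 further: 0% = DMSO wells and 100% = wells lacking the enzyme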
# Mtb FBA inh: Mtb FBA enzyme inhibitors, primary screen, biochemical, fluorescence, strain H37Rv; inhibition, % at 1 µM; AID 588726, 2011; 360,000 tested, 2.3% active; purified M. tuberculosis FBA, fluorescence read-out;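 further: 0% = vehicle and 100% = reference inhibitor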
# UGM FP inh: M. tuberculosis UGM enzyme inhibitors, primary screen, biochemical, fluorescence polarization, single point; UDP-galactopyranose mutase (Mycobacterium tuberculosis (strain ATCC 25618 / H37Rv)), …; purified UGM, fluorescence polarization probe displacement; inhibition, % at 10 µM; 320,000 tested, 0.06% active; in the data active means inhibition above about 10%, passing the limit was not always enough; inconclusive means no clear call, values can overlap the other calls
# Target sequence (P9WIQ1 whole entry, looked up): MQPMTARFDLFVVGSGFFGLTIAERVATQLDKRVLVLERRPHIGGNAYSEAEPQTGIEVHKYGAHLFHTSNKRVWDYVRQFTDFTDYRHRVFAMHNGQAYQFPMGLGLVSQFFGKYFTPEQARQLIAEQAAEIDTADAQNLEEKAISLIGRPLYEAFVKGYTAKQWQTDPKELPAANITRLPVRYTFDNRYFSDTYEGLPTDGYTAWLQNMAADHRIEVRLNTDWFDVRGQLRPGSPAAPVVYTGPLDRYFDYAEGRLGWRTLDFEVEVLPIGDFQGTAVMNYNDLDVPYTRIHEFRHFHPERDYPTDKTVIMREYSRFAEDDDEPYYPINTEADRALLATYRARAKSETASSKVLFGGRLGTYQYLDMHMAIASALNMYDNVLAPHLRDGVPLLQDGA
# Mtb bLac sens: beta-lactam sensitization of Mtb H37Rv, H37Rv; M. tuberculosis H37Rv growth with meropenem, percent inhibition; inhibition, % at 25 µM; 330,000 tested, 0.27% active; call rule not given here;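 further: growth measured after seven days incubation then overnight dye step; 0% = bacteria only wells and 100% = bacteria with antibiotic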
# Mtb FBA inh conf: M. tuberculosis aldolase blockers, biochemical, fluorescence, strain H37Rv, confirmation. AID 651616, 2012. shares compounds with Mtb FBA inh. inhibition, % at 1 µM. 5,600 tested, 78% active. purified M. tuberculosis FBA, fluorescence read-out;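 further: 0% = vehicle wells and 100% = reference inhibitor wells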
# GDH-TPI counter-2: GDH-TPI coupling enzyme inhibitors, artefact control for M. tuberculosis FBA inhibitor project, biochemical, fluorescence, high throughput; AID 652141, 2013; GDH-TPI coupled enzyme counterscreen; shares compounds with Mtb FBA inh; 5,600 tested, 81% active; inhibition, % at 1 µM; in the data active means inhibition above about 10%
# * marks the source's active call; other numbers are inactive results; ? = inconclusive; nt = no result given; + = active, no number. Unless noted, no stated cut-off is given here; in the data, active means inhibition above about 27%; inactive means the rest.
SMILES,Rv3671c protease,RecA intein inh,GDH-TPI counter-1,Mtb FBA inh,UGM FP inh,Mtb bLac sens,Mtb FBA inh conf,GDH-TPI counter-2
COc1ccc2cc(-c3nc4ccccc4n3C)c(=O)oc2c1,9,-36,39*,59*,-2,12,198*,+
O=S(=O)(O)c1nc2ccccc2[nH]1,-1,0,3,0,-1,4,nt,nt
NC(=O)N/N=C/C=C/c1ccccc1,8,-3,11,2,3,7,nt,nt
Cc1ccc(NC(=O)CCCCCN2C(=O)[C@@H]3Cc4ccccc4CN3C2=O)cc1,-5,4,6,53*,-4,-8,-5,-7
O=c1oc2c(O)cccc2cc1-c1nc2ccccc2[nH]1,nt,-181,5,55*,-4,11,142*,103*
Cc1cccc(/C=N\Nc2nnc(-c3ccccc3)c(=O)[nH]2)c1,-14,-1,15,-1,1,2,nt,nt
CCc1nc(-c2cc3ccc(C)cc3[nH]c2=O)no1,-6,0,20,30*,4,-15,91*,82*
CC(=O)Nc1cccc(Nc2cc(C)nn2C)c1,nt,nt,nt,-2,nt,nt,nt,nt
Cc1cc(OCC(=O)NC(C)C)cc(C)c1Cl,-4,1,1,-3,2,-4,nt,nt
COc1cc(OC)cc(C(=O)NCC2CCCO2)c1 (stereo unspecified),-5,2,-4,-1,-1,-2,nt,nt
O=c1oc(Nc2cccc(Cl)c2)nc2ccccc12,25,0,-6,48*,-1,5,34*,18*
Cc1ccc(Nc2nc(N)nc(N)c2N=O)cc1C,nt,nt,nt,0,nt,nt,nt,nt
COc1ccccc1CNC(=O)C1CCCN(S(=O)(=O)c2cnc[nH]2)C1 (stereo unspecified),-6,nt,8,-1,2,5,nt,nt
Cc1ccc(S(=O)(=O)Nc2nc3ccccc3nc2NCC2CCCO2)c(C)c1 (stereo unspecified),-1,-1,15,30*,3,-6,108*,92*
CC1(C(=O)NS(=O)(=O)Cc2ccccc2)CCN1C(=O)C1(c2ccc(Cl)cc2)CCC1 (stereo unspecified),nt,nt,-8,0,nt,nt,nt,nt
COc1ccc2oc(C(=O)OCC(=O)NC3CCCC3)c(C)c2c1,-5,1,8,38*,-1,?,132*,113*
Cc1cc2oc(=O)c(CC(=O)NCCCO)c(C)c2c2occ(C(C)(C)C)c12,3,3,10,31*,0,18,57*,54*
CC(C)c1ccc(/C=N/NC(=O)c2cccc(S(=O)(=O)N3CCOCC3)c2)cc1,-8,2,3,4,-2,-9,nt,nt
O=C(c1cc(F)c(F)cc1Cl)N1CCN(c2ncccn2)CC1,-1,1,-1,5,-3,-4,nt,nt
COc1cc(-c2ccc3oc(-c4ccsc4)cc(=O)c3c2)cc(OC)c1OC,-20,nt,20,-2,1,95,nt,nt
COc1ccc(/C=N/c2oc(-c3ccccc3)cc2C#N)cc1,5,-2,5,12,-1,-6,nt,nt
CCC(=O)Nc1nnc(-c2ccncc2)s1,2,nt,-3,43*,-2,-9,100*,89*
Cc1ccc(OCC(=O)Nc2ccc(C(=O)Nc3ccccc3C(=O)O)cc2)cc1C,nt,nt,6,1,nt,nt,nt,nt
O=C(CNC(c1ccccc1)c1ccccc1)Nc1ccccc1Br,-12,8,-5,-1,1,-7,nt,nt
Cc1ccccc1Oc1ccc2c(c1)[C@@H]1C[C@H](N(C)C(=S)Nc3ccc(F)cc3)[C@H]([C@H](C)O)C(=O)N1CC2,nt,nt,8,-3,nt,nt,nt,nt
SMILES,Rv3671c protease,RecA intein inh,GDH-TPI counter-1,Mtb FBA inh,UGM FP inh,Mtb bLac sens,Mtb FBA inh conf,GDH-TPI counter-2
Nc1ccc(-c2nnc(-c3ccc(N)cc3)o2)cc1,1,3,36*,74*,-1,22,92*,82*
COc1ccccc1-n1nnnc1SCC(=O)NC1CCCCC1,0,-5,-8,1,0,-3,nt,nt
CC/C(=N/NC(=O)c1ccccc1)c1ccc(OCCN2CCOCC2)cc1,1,1,3,31*,-2,7,91*,57*
COCC(C)NC(=O)c1ccccc1OC(C)=O (stereo unspecified),-6,2,10,35*,3,2,42*,38*
CCN(CC)c1ccc(C2C(C(=O)Nc3ccccn3)=C(C)NC3=C2C(=O)CC(C)(C)C3)cc1 (stereo unspecified),5,-26,-4,2,-3,-3,nt,nt
CCCCNc1c(-c2ccc(SC(C)CC)cc2)nc2ccccn12 (stereo unspecified),10,-41,13,57*,2,99,83*,72*
COc1ccc(CNC(=S)Nc2ccc3nc(N4CCOCC4)cc(C)c3c2)cc1,8,-2,16,31*,2,54,33*,28*
CCN(CC)CCCNC(=O)CCc1c(C)n(CC)c2cc(-c3ccccc3OC)nn2c1=O,-5,0,-7,65*,2,-1,195*,118*
COc1ccc2cc(C(=O)CS(=O)(=O)c3ccccc3)c(=O)oc2c1,-2,1,23,57*,4,-7,56*,46*
CCN(CC)c1ccc2cc(-c3nc4ccccc4n3C)c(=O)oc2c1,8,-388,15,40*,2,?,7,-4
COC1=Nc2ccccc2/C=C\c2ccccc21,nt,nt,3,0,nt,nt,nt,nt
CN(C(=O)COc1ccc2ccc(=O)oc2c1)C1CCS(=O)(=O)C1 (stereo unspecified),-6,-2,20,38*,1,-3,190*,147*
Cc1cc(OCC(=O)Nc2cccnc2)c2c(C)cc(=O)oc2c1,1,-1,9,78*,-2,-5,-2,-2

# Screening data deposited in PubChem BioAssay by several laboratories.
